High-throughput results: PubChem, National Center for Advancing Translational Sciences (NCATS)
A selection: hits, their analogues and other compounds. The true share with any hit is near 5.2%.
Tau ThT inhib: tau fibrillization inhibition (ThT binding). P10636. recombinant tau K18 P301L, heparin-induced fibrillization, ThT fluorescence. Potency, µM (highest dose often 57.4 µM), hits mostly inhibitors. 270,000 compounds, 2.1% hits; further: nearly all actives have a fitted effect of over 55% in size
Target sequence (P10636 561-689 P618L limits assumed): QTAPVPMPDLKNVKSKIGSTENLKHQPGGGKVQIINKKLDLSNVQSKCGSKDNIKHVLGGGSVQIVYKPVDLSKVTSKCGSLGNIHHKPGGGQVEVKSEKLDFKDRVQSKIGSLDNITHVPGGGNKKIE
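Heparin-induced fibrillization of the P301L-mutant K18 repeat-domain fragment of human tau was followed by ThT binding in quantitative high-throughput format.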
Tau fibril FP: tau fibrillization inhibition (FP); P10636; K18 P301L tau heparin fibrillization, Alexa594 FP, 6 h; Potency, µM (doses to about 57.7 µM), most hits filed as inhibitors; 280,000 compounds, 0.39% hits; AID 1468; further: nearly all actives have a fitted effect of over 55% in size
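Human K18 P301L fragment (15 uM unlabeled plus 0.24 uM Alexa 594-labeled) in 100 mM sodium acetate pH 7 with compound, aggregation induced by 20 uM heparin for 6 hr at 37 C. ThT (30 uM) added for 1 hr, then Alexa 594 FP read.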
Sfp inh: blocks B. subtilis Sfp PPTase activity; Q9F4F7; Biochemical Sfp PPTase activity, qHTS; Potency, µM, hits mostly inhibitors; 310,000 compounds, 3.5% hits;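 further: the enzyme is Sfp with the accession as filed and its product quenches rhodamine fluorescence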
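Buffer: 50 mM Hepes-Na pH 7.6, 10 mM MgCl2, 0.01% Nonidet P-40, 0.01% BSA. Enzyme 15 nM, pre-exposed to compound 15 min; substrates then added and fluorescence change tracked over 30 min.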
Coupling enz: counter-screen for Giardia aldolase inhibitors: coupling enzyme system. coupling enzyme system counterscreen, AmpLite Red fluorescence. activity change, negative = inhibition, % at 58.2 µM, hits read low. 290,000 compounds, 0.67% hits. AID 2472; in the data active means activity change below about -30%
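Activity here indicates interference with the coupling reaction, not aldolase inhibition. Compounds at 57.5 uM final met coupling enzymes for 10 min at RT; substrate and AmpLite Red detection followed, with a 525/598 nm fluorescence read after 20 min.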
Tau fluor counter: counter-screen for tau fibril formation inhibitors. tau K18 P301L Alexa594 fluorescence, heparin fibrillization. Potency, µM (doses to about 57.7 µM). 280,000 compounds, 0.93% hits; further: nearly all actives have a fitted effect of over 55% in size
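Human tau K18 P301L (15 uM unlabeled, 0.24 uM Alexa 594-labeled) in 100 mM sodium acetate pH 7 with 20 uM heparin, 6 hr at 37 C. ThT 30 uM added, 1 hr ambient; Alexa 594 FP and total fluorescence read at 555/632 nm.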
Hits are given with their value; 0 = inactive; ? = inconclusive; - = no result given; ! = not active in a repeat; [ ] = another dose, or the depositor's remark. Unless noted, the call rests on the fitted dose curve; in most records, active means well fitted curve in the direction sought with a large enough effect; inconclusive means small, poorly fitted or top-dose-only effect, or another doubt; inactive means no such curve, though single readings can be large; an effect the other way counts as inactive or inconclusive.

SMILES	Tau ThT inhib	Tau fibril FP	Sfp inh	Coupling enz	Tau fluor counter
N#Cc1c(N)c(C#N)c(-c2ccc(O)cc2)c2c1CCCC2	0	0	0	0	0
Cc1cc(Br)ccc1N=C1NC(=O)CS1	-	-	40µM	0	-
Nc1ncnc2nc(SCC(=O)Nc3cccc(C(F)(F)F)c3)[nH]c12	-	-	0	0	-
O=S(=O)(NCc1ccc(F)cc1)c1ccc2[nH]c3c(c2c1)CCCC3	0	0	-	-	12.6µM[quencher]
O=C(CCC(=O)Nc1ccc(F)cc1)N/N=C/c1ccncc1	0	0	45µM	0	0
O=C1c2ccccc2C(=O)c2c(O)c(O)cc(O)c21	5µM	?	0	0	14µM[quencher]
O=[N+]([O-])c1ccc(O)c(/C=N/NC(=S)Nc2ccc(Cl)cc2Cl)c1	-	0	0	0	?
O=c1cc(N2CCc3ccccc32)[nH]c(=O)n1-c1ccccc1Cl	?	0	0	0	0
Cc1nc(C)c(-c2csc(NCc3ccco3)n2)s1	?	?	0	0	0
CCc1cc(C(=O)Nc2sc(C)c(CC)c2C#N)no1	28µM	?	-	-	?
COc1ccc(NC(=O)CSc2nc(N)c(C(=O)Nc3ccc(N(C)C)cc3)s2)cc1	2.51µM	0	0	0	?
COc1cc(NC(=O)Cn2c(=O)oc3cc(S(=O)(=O)N4CCCCCC4)ccc32)cc(OC)c1	0	?	-	-	?
Cc1noc(C)c1-c1ccc2ncnc(NC(C)c3ccccc3)c2c1 (stereo unspecified)	-	-	0	0	-
COc1ccc(-c2nc(-c3ccccc3)c(-c3cccs3)[nH]2)cc1OC	?	?	0	0	14µM[quencher]
CCCOC(=O)c1ccc(Oc2c(-c3ccc(O)cc3O)n[nH]c2C)cc1	0	0	0	0	0
c1ccc(CNc2nc3ccccc3n2CCN2CCOCC2)nc1	0	0	89µM	0	0
COc1ccc(CCNC(=S)N2CCC(C(N)=O)CC2)cc1	0	0	56µM	0	0
CN1CC(=O)N(CC(=O)Nc2cccc(C#N)c2)c2ccccc2C1=O	0	0	-	-	0
O=C(NCSc1ccnc(SCNC(=O)c2ccccc2)n1)c1ccccc1	0	0	0	0	0
CC(=O)c1cccc(NC(=S)NNC(=O)c2ccc(C)c([N+](=O)[O-])c2)c1	?	0	0	0	?
COC(=O)c1cc(S(=O)(=O)N2CCN(c3ccc(C)cc3C)CC2)cn1C	0	0	-	-	0
CCc1ccc(-n2nnnc2SCC(=O)Nc2ccc(NC(C)=O)cc2)cc1	-	-	0	0	-
COC(=O)c1ccccc1NC(=O)N1CCC(N2CCN(Cc3ccc(F)cc3)C(=O)C2=O)CC1	0	0	-	-	0
C=CCN1C(=O)/C(=C\C=C2\N(C)c3ccccc3C2(C)C)SC1=S	?	0	0	0	0
CC(=O)c1ccc(N2CCN(c3ccc(S(=O)(=O)NCCCN(C)C)cc3[N+](=O)[O-])CC2)cc1	10µM	0	0	0	0
SMILES	Tau ThT inhib	Tau fibril FP	Sfp inh	Coupling enz	Tau fluor counter
Oc1ccc(-c2cn3c(n2)SCC3)cc1O	10µM	?	18µM	0	14µM[quencher]
CCN1C/C(=C/c2ccc(OC)c(O)c2)C(=O)/C(=C/c2ccc(OC)c(O)c2)C1	14µM	?	0	0	0
O=S1(=O)N=C(Nc2nncs2)c2ccccc21	?	?	50µM	0	0
COc1ccc(CNC(=O)C2CCN(S(=O)(=O)c3ccc4c(ccn4C)c3)CC2)cc1	0	0	-	-	0
C[C@H](NC(=O)CNC(=O)[C@@H](NC(=O)[C@H](Cc1ccccc1)NC(=O)CNC(=O)CNC(=O)[C@@H](N)Cc1ccccc1)[C@@H](C)O)C(=O)N[C@@H](CCCN=C(N)N)C(=O)N[C@@H](CCCCN)C(=O)N[C@@H](CO)C(=O)N[C@@H](C)C(=O)N[C@@H](CCCN=C(N)N)C(=O)N[C@@H](CCCCN)C(N)=O	-	-	0	0	-
Cc1ccc(N(Cc2cc3ccc(C)cc3[nH]c2=O)C(=O)c2ccco2)c(C)c1	0	0	50µM	0	0
Cc1ccc(C2C(C(N)=S)=C(N)OC3=C2C(=O)CC(C)(C)C3)cc1 (stereo unspecified)	?	0	3.5µM	0	0
O=C(Nc1ccccc1N1CCCCC1)c1ccc(-c2cccc(Cl)c2)o1	0	0	0	0	0
Cc1ccc(NC(=O)c2ccc(-n3c(C)nnc3C)cc2)cc1F	0	0	-	-	0
COc1ccc(N2CC(NC(=O)C3CC3)CC2=O)cc1OC (stereo unspecified)	0	0	-	-	0
COc1cccc(CN(C(=O)c2oc3cc(C)ccc3c2C)C2CCS(=O)(=O)C2)c1 (stereo unspecified)	0	0	-	-	0
O=C(/C(=N\Nc1ccc(Br)cc1)Sc1nnnn1-c1ccccc1)c1ccccc1	0	0	0	0	?
COc1ccc(CNC(=O)c2sc3nc[nH]c(=O)c3c2C)cc1	0	0	-	-	0
CCCCC/C=C/C=C1/C(=O)C=C[C@@H]1C/C=C\CCCC(=O)O	15.8µM!	?	56.2µM!	0	0
CC1CN2C(c3ccc([N+](=O)[O-])cc3)=CSC2=N1 (stereo unspecified)	-	-	50µM	0	-
CCOC(=O)Cc1ccc(NC(=O)N(Cc2ccc(OC)cc2)C2CCN(C(C)=O)CC2)cc1	0	0	-	-	0
Cc1nc(S/C(=C/c2ccc(-c3cccc(Cl)c3)o2)C(=O)O)n[nH]1	2.82µM	0	44.7µM	0	0
N#Cc1nc(COc2cccc(Cl)c2)oc1NCCc1ccccc1	?	0	-	-	?
CN(Cc1ccco1)C(=O)c1ccc2c(c1)N(Cc1ccccc1F)C(=O)c1ccccc1S2	0	0	-	-	0
CCCCC1=CC2=C(OC(C)=O)C(=O)C(C)(OC(=O)c3ccc(Cl)nc3)C(=O)C2=CO1 (stereo unspecified)	22µM	?	0	0	?
Cc1ccc(NC(=O)c2ccc(CSc3ccccn3)cc2)cc1	0	0	0	0	0
COc1cc(O)c2c(c1)OC(C)(C)CC2=O	0	0	0	0	0
Cc1cc2cc(C=O)c(Cl)nc2cc1C	0	0	32µM	0	0
CCn1nnc(NC(=S)NC(=O)c2ccc(-c3cccc(Cl)c3)o2)n1	?	0	50µM	0	0
Cc1cccc(CNc2ccnc(-c3ccoc3)n2)c1	?	0	50µM	0	0
SMILES	Tau ThT inhib	Tau fibril FP	Sfp inh	Coupling enz	Tau fluor counter
CC(C)c1nc(SCC(=O)N2CCCc3ccccc32)c2c(=O)n(C)c(=O)n(C)c2n1	?	0	45µM	0	0
CCCC(=O)Nc1c(I)cc(I)c(C[C@H](CC)C(=O)O)c1I	-	-	0	-	-
CCOC(=O)c1cccc(NC(=O)c2ccc3c(Cl)c4c(nc3c2)CCC4)c1	0	0	-	-	?
Cc1nc2c(O)cccc2c(=O)[nH]1	0	0	56µM	0	0
Cc1nc(-n2nc(C)c(Cc3ccccc3Cl)c2C)sc1C(=O)N1CCCCC1C (stereo unspecified)	0	0	-	-	0
CCOc1ccccc1C1C(C#N)=C(N)Oc2n[nH]c(CC)c21 (stereo unspecified)	0	0	0	0	0
Cc1cc(C=C2C(=O)c3ccccc3C2=O)c(C)n1-c1ccc(C(=O)O)cc1	14µM	0	?	0	0
O=C(CSc1nc(O)cc(=O)[nH]1)C1CC1	0	0	70.8µM	0	0
CC(C)c1ccc2occ(CC(=O)Nc3cccc(C(F)(F)F)c3)c2c1	0	18µM	-	-	?
O=c1c(N2CCOCC2)nsnc1N1CCOCC1	0	0	0	-54	0
O=C(OCC(=O)N1CCc2ccccc21)c1cncc(Br)c1	?	0	0	0	0
